{"source": "PubChem BioAssay (Tox21)", "note": "Records with an inconclusive call do not appear. Unmarked numbers belong to inactive results. Active and inactive are the calls of the source. Calls come from the whole dose curve. % is set by controls: 0 for no effect and ±100 for the full control effect.", "data": [{"assay": "qHTS assay to identify small molecule agonists or antagonists of the thyroid stimulating hormone receptor (TSHR) signaling pathway - wild type cell line counter screen (AID 1259384)", "conditions": "HEK293 wild type, cAMP HTRF counter-screen, active compounds read high; series mostly up to 92.4 µM; cAMP activity change: at the top concentration", "source_text": "U.S. Tox21 Program National Center for Advancing Translational Sciences [NCATS] NIH Chemical Genomics Center [NCGC] U.S. Environmental Protection Agency [EPA] National Institutes of Environmental Health Sciences [NIEHS] National Toxicology Program [NTP] U.S. Food and Drug Administration [FDA] Tox21 Assay Overview: TSHR is the receptor for thyrotropin (thyroid stimulating hormone or TSH), a member of the glycoprotein hormone family. TSH is released by the anterior pituitary gland and is the main regulator of thyroid gland growth and development. Upon binding circulating thyrotropin, a G-protein signal cascade activates adenylyl cyclase and […] cAMP concentration is increased. cAMP is a key second messenger involved extensively in cellular signal transduction pathways associated with the majority of G-protein coupled receptors (GPCRs). The activation of these GPCRs by neurotransmitters, lipids, nucleotides, peptides and hormones results in the activation or the inhibition of plasma membrane-bound adenylate cyclase through heterotrimeric G-proteins. A cell-based TSHR-Hek293 assay can be used to identify TSHR agonists. To eliminate the false positive compounds identified from screening a cell-based TSHR-Hek293 cell line, cAMP assay in a wild type Hek293 cells was used as a counter screening.\nTox21 Assay Protocol Summary: Hek293 cells (wild type) were dispensed at 800 cells/4 uL/well in 1536-well white plates using a Multidrop dispenser. After the assay plates were incubated at a 37 C/5% CO2 incubator for 18 hrs, 23 nL of compounds dissolved in DMSO, positive controls or DMSO only was transferred to the assay plate by a pin tool, followed by 1 ul medium containing Ro20-1724. After 30 min of incubation at room temperature, 2.5 ul/well of cAMP-d2 and 2.5 ul/well of anti-cAMP-cryptate were added respectively into the assay plates using a Flying Reagent Dispenser. The plates were incubated at room temperature for 1 hr. The fluorescence intensity in the plates was measured using an Envision plate reader. Each test compound was measured at 15 concentrations and in triplicates.", "values": [{"smiles": "O=[N+]([O-])c1cc(Cl)ccc1Cl", "cAMP activity change": "0.276%"}, {"smiles": "CC(C)(C)C(O)C(Oc1ccc(-c2ccccc2)cc1)n1cncn1", "note": "(stereo not given)", "cAMP activity change": "0.574%"}, {"smiles": "[Cl][Sn]([c]1ccccc1)([c]1ccccc1)[c]1ccccc1", "cAMP activity change": "23.5% [at 18.9 µM]"}, {"smiles": "C[C@H]1CC[C@@H]2[C@@H](C)[C@H]3[C@H](C[C@H]4[C@@H]5CC=C6CC(O[C@@H]7O[C@H](CO)[C@H](O)[C@H](O[C@@H]8O[C@H](CO)[C@@H](O)[C@H](O)[C@H]8O)[C@H]7O[C@H]7O[C@@H](C)[C@H](O)[C@@H](O)[C@H]7O)CC[C@]6(C)[C@H]5CC[C@]34C)N2C1", "note": "(stereo not given in full)", "cAMP activity change": "-5.95%"}, {"smiles": "N#CC(Cl)Cl", "cAMP activity change": "-1.39%"}, {"smiles": "BrCBr", "cAMP activity change": "-0.333%"}, {"smiles": "[CH3][Hg][Cl]", "cAMP activity change": "2.92%"}, {"smiles": "N#Cc1c(-c2ccc(Cl)cc2)[nH]c(C(F)(F)F)c1Br", "cAMP activity change": "-4.16%"}, {"smiles": "CCOC(=O)c1ccccc1S(=O)(=O)NC(=O)Nc1nc(Cl)cc(OC)n1", "cAMP activity change": "-1.62%"}, {"smiles": "CCN(CC)C(=S)[S-].CCN(CC)C(=S)[S-].[Zn+2]", "cAMP activity change": "0.707%"}, {"smiles": "COP(=O)(OC)SCn1c(=O)oc2cc(Cl)cnc21", "cAMP activity change": "-0.613%"}, {"smiles": "Nc1ccc(Sc2ccc(N)cc2)cc1", "cAMP activity change": "-7.55%"}, {"smiles": "Oc1ccc(C(=C(Cl)Cl)c2ccc(O)cc2)cc1", "cAMP activity change": "5.95%"}, {"smiles": "CN(CCCC(O)c1cccnc1)N=O", "note": "(stereo not given)", "cAMP activity change": "-0.216%"}, {"smiles": "CCCN(CCC)CCc1c[nH]c2ccccc12", "cAMP activity change": "6.23%"}, {"smiles": "CC1(C)CN=C(NN=C(/C=C/c2ccc(C(F)(F)F)cc2)/C=C/c2ccc(C(F)(F)F)cc2)NC1", "cAMP activity change": "3.81%"}, {"smiles": "CN(CCCC(=O)c1cccnc1)N=O", "cAMP activity change": "5.36%"}, {"smiles": "Clc1ccc(C(c2ccc(Cl)cc2)C(Cl)(Cl)Cl)cc1", "outcome": "inactive"}, {"smiles": "Cn1[nH]nnc1=S", "cAMP activity change": "0.969%"}, {"smiles": "COP(=O)(CCC(=O)NCO)OC", "cAMP activity change": "0.277%"}, {"smiles": "Clc1ccc(COC(Cn2ccnc2)c2ccc(Cl)cc2Cl)cc1", "note": "(stereo not given)", "outcome": "inactive"}, {"smiles": "CCCCCCCCc1ccc(O)cc1", "cAMP activity change": "2.8%"}, {"smiles": "CC(C)(C)OO", "cAMP activity change": "-1.28%"}, {"smiles": "CSCCCN=C=S", "cAMP activity change": "3.41%"}, {"smiles": "C[C@]12CC[C@H]3[C@@H](CCC4=CC(=O)CC[C@@]43C)[C@@H]1CC[C@@H]2O", "cAMP activity change": "2.46%"}, {"smiles": "COc1ccc([N+](=O)[O-])cc1O", "cAMP activity change": "-0.0034% [at 42.5 µM]"}, {"smiles": "CCSC(C)CC1CC(=O)C(/C(CC)=N/OC/C=C/Cl)=C(O)C1", "note": "(stereo not given)", "cAMP activity change": "1.21% [at 42.5 µM]"}, {"smiles": "CC(C)OC(=S)S", "cAMP activity change": "2.4%"}, {"smiles": "CCOCCOC(C)=O", "cAMP activity change": "4.44%"}, {"smiles": "COC(=O)N(C(=O)N1COC2(C(=O)OC)Cc3cc(Cl)ccc3C2=N1)c1ccc(OC(F)(F)F)cc1", "note": "(stereo not given)", "cAMP activity change": "8.07% [at 42.5 µM]"}, {"smiles": "O=C(NC(=O)c1c(F)cccc1F)Nc1cc(Cl)c(OC(F)(F)C(F)F)c(Cl)c1", "cAMP activity change": "-1.65%"}, {"smiles": "CC(C)[C@H](C(=O)O[C@H](C#N)c1cccc(Oc2ccccc2)c1)c1ccc(Cl)cc1", "cAMP activity change": "-2.81%"}, {"smiles": "ClC(Cl)=C(c1ccc(Cl)cc1)c1ccc(Cl)cc1", "outcome": "inactive"}, {"smiles": "CC(=O)O[C@H]1CC[C@@]2(C)C(=CC[C@@H]3[C@@H]2CC[C@]2(C)C(=O)CC[C@@H]32)C1", "cAMP activity change": "9.17%"}, {"smiles": "COc1ccc(OC)c(CC(C)N)c1", "note": "(stereo not given)", "cAMP activity change": "0.693%"}, {"smiles": "O=C(Cl)c1ccc(Cl)cc1", "cAMP activity change": "-0.23%"}, {"smiles": "CC(Cc1ccc(C(C)(C)C)cc1)CN1C[C@@H](C)O[C@@H](C)C1", "note": "(stereo not given in full)", "cAMP activity change": "3.44%"}, {"smiles": "C=CC(=O)OCCCCOC(=O)C=C", "cAMP activity change": "0.342%"}, {"smiles": "COP(N)(=S)OC", "cAMP activity change": "4.36%"}, {"smiles": "ClCc1ccccc1CCl", "cAMP activity change": "-2.29%"}]}]}
